Screens from PubChem BioAssay.
Only a selection was taken, and hits are over-represented in it overall.
KDM5B inhibitor = Primary screen for KDM5B Histone Demethylases FDH-coupled qHTS; KDM5B demethylase, FDH-coupled NADH fluorescence (FDH is formaldehyde dehydrogenase); Potency, µM (top dose mostly 57.7 µM), most hits filed as inhibitors; Lysine-specific demethylase 5B (Homo sapiens), Q9UGL1; AID 1347165, 2019; 220,000 compounds, 2.6% hits; active means well fitted inhibition curve with a large enough effect; further: 0% is about no effect; nearly all actives have a fitted effect of over 70% in size
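Coupled FDH/NAD⁺ fluorescence readout. KDM5BΔAP 200 nM final; compound titration, 10 min RT preincubation; substrate mix 12.5 µM H3K4me3, 25 µM 2-OG, 50 µM Fe(II), 100 µM ascorbate, 0.25 mM NAD⁺, 0.25 U/mL FDH; ΔRFU over 30 min.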
Numbers without * were called inactive; i = inactive. Potency means the concentration at half of the fitted maximal effect.

SMILES | KDM5B inhibitor
COc1ccc(-c2[nH]nc3ncc(C(=O)Nc4ccn(C)n4)nc23)c(C)c1 | i
O=C(Nc1ccc(-c2cccc(F)c2)cc1)C1CCCN(C(=O)c2ccncc2)C1 (centres undefined) | i
Cn1nnnc1-c1cccc(NS(=O)(=O)c2ccccc2)c1 | i
Cc1ccc(O[C@H]2COCC[C@H]2NC(=O)CCc2nc3ccccc3[nH]2)cn1 | i
CC1(C)CC(C(=O)N2CCC3(CC2)C(=O)Nc2ccccc23)CCO1 (centres undefined) | i
Clc1ccccc1C1(c2ccnc(NCc3ccncc3)n2)CCNCC1 | i
COc1ccc(Cl)cc1NC(=O)CC1CCCN(c2cnn(C)c(=O)c2)C1 (centres undefined) | i
COCC(=O)N1CCn2c(nnc2-c2ccccc2)C1 | i
COc1ccc(C2(C(=O)NCC(=O)N3CCCCCNC(=O)CC3c3ccccc3)CC2)cc1 (centres undefined) | i
COc1cccc(C(Nc2ncc(C(F)(F)F)cc2Cl)c2nccn2C)c1 (centres undefined) | i
Cc1cc(C)c2c(=O)cc(C(=O)Nc3c(C)cccc3C)oc2c1 | i
CC1(CCCCc2ccccc2)COc2ccc(C(=O)NC3CCC(O)CC3)cc2N1 (centres undefined) | 39.8µM*
COc1ccc(-c2noc([C@@H]3CCCN3C(=O)Cc3ccc(C)cc3)n2)cc1OC | 31.6µM*
COc1ccccc1C(O)c1nc(Nc2ccc(Cl)cc2F)n[nH]1 (centres undefined) | i
Cc1cc(OCC(=O)NC2CCc3ccccc32)ccc1C(C)C (centres undefined) | i
Cc1cccc(CC(=O)N2CCc3c(nc4cc[nH]n4c3=O)C2)c1 | 31.6µM*
CCOC(=O)C(C)Oc1ccc2c(=O)c(Oc3ccc(C(=O)OC)cc3)c(C)oc2c1 (centres undefined) | i
COCC(=O)N1CC(C(=O)NCc2ccncc2)C2(CCOCC2)C1 (centres undefined) | i
CC(Cl)C(=O)NC(C)C1CC2CCC1C2 (centres undefined) | i
CCC(NC(=O)c1cc(OC)ccc1OC1CCN(C(C)=O)CC1)c1ccc(F)cc1 (centres undefined) | 28.2µM*
O=C(Nc1c(N2CCCC2)c2ccccc2oc1=O)C1CC(=O)N(c2ccccc2)C1 (centres undefined) | i
CC(O)CN1CC2(CCC1=O)CCN(C(=O)c1ccnn1C)CC2 (centres undefined) | i
CCC(C)C(=O)NCCc1c[nH]c2ccc(C)cc12 (centres undefined) | i
Nc1ncncc1-c1noc([C@@H]2CCCN2Cc2cnc3ccccc3c2)n1 | i
CN(Cc1cccc(C#N)c1)C(=O)NCCNC(=O)CC1CCCC1 | i
SMILES | KDM5B inhibitor
O=C(NCc1cccc(F)c1)C1CCCN(C(=O)N2CCOc3ccccc32)C1 (centres undefined) | i
COc1ccc(-c2nc3cc(NC(=O)COc4ccc(C)cc4)ccc3o2)cc1 | i
O=C(NCCc1cccc(F)c1)C1CC(=O)N(c2n[nH]c3cccc(F)c23)C1 (centres undefined) | 22.4µM*
Cc1ccc(-c2nocc2CCC(=O)O)cc1 | i
COC(=O)c1ccc(-c2ccc(C=O)o2)cc1 | i
O=C(N1CCCCC1)N1CCN(c2cc(Cl)ncn2)C(=O)C1 | i
O=C1NCc2ccccc2CC12CCCN(Cc1ccsc1)C2 (centres undefined) | i
Cc1cc(C)cc(N2CCC(NC(=O)c3ccc(Cl)s3)C2=O)c1 (centres undefined) | i
Cc1noc(C)c1-c1cc2c(cc(C)n2CCN(C)C)c(-c2cccnc2)n1 | 31.6µM*
COc1cc(CN2CCC[C@H]2c2nc(-c3ccc(-c4ccncc4)nc3)no2)cc(OC)c1OC | i
O=S(=O)(c1cccc(Cl)c1Cl)N1CCN(c2nnnn2-c2ccccc2)CC1 | i
CCNc1ncnc2c1CN(C1CCNCC1)C(=O)CN2C | 56.2µM*
COCC(=O)N[C@H]1CC[C@]2(C)CCC([C@H](C)C(=O)NCc3ccc4c(c3)OCO4)[C@H](O)[C@H]2[C@@H]1C (some centres undefined) | i
O=C(COc1ccc2nc3n(c(=O)c2c1)CCC3)NC1CCCC1 | i
Cn1nc(-c2nncn2CC2CC2)c2c1CCN(C(=O)c1nn(C)c3ccccc13)C2 | i
Cc1cccc(CNC(=O)CN2CC3CC(C2)[C@H]2CCCC(=O)N2C3)c1 (some centres undefined) | i
Cc1cc(CS(=O)(=O)Cc2ccc(Cl)cc2)on1 | i
CCOc1ccc(-c2cc3c(=O)n(CC(=O)NCc4ccccc4)ccn3n2)cc1 | i
Cn1cc(-c2cc3n(n2)CCCN3C(=O)CCC(=O)NCCCN2CCCC2)c2ccccc21 | i
Cc1ccc(C(=O)N2CCCC(c3nc(-c4cccnc4)no3)CCNC(=O)CC2)s1 (centres undefined) | i
CCCCn1c(C)c(C)c(S(=O)(=O)c2ccc(OC)cc2)c1NC(=O)c1ccco1 | i
O=C(CSC1=NCCS1)c1ccc2c(c1)OCCO2 | i
Cc1nc(CN2CC3(CCN(C)C3)c3cc(C(=O)NCC4CC4)ccc32)cs1 (centres undefined) | 28.2µM*
Cn1cccc1CN[C@H]1[C@H](O)[C@@H](N2CCCC2)[C@@H]2OC[C@H]1O2 | 25.1µM*
Cc1ccc(SCc2ccc(C(=O)Nc3c(C)cccc3C(C)C)cc2)cc1 | i
O=C(COC(=O)c1cc(=O)c2ccccc2o1)Nc1ccc(F)cc1 | i
